Assay results from PubChem BioAssay (NCATS).
Records with an inconclusive call do not appear. Active and inactive are the calls of the source. The call rests on the fitted dose curve; in most records, active means well fitted cell-killing curve with a large enough effect; inconclusive means small, poorly fitted or top-dose-only effect, or effect the other way; inactive means no such curve, though single readings can be large or run the other way.

Test: Quantitative High-Throughput drug screen in 47 multiple myeloma cell lines against the NCATS MIPE library collection: UTMC2_PLB cell viability assay (AID 1919868); further: nearly all actives have a fitted effect of over 55% in size
Conditions: CellTiter-Glo ATP luminescence, 48 h; series mostly up to 45.8 µM; viability (% of DMSO control): at the top concentration
From the text: PI: Beverly A. Mock Ph.D.
Laboratory of Cancer Biology and Genetics,
Center for Cancer Research, National Cancer Institute,
National Institute of Health, Bethesda, Maryland
Drug resistance and disease progression are common in multiple myeloma (MM) patients, underscoring the need for new therapeutic combinations. […] We hypothesized that effective combinations would reduce MYC expression and enhance p16 activity. […] These preclinical data identify potentially useful drug combinations for evaluation in drug-resistant MM and reveal potential mechanisms of combined drug sensitivity.
Described herein is the primary MIPE qHTS used to cherrypick compounds. Validated compounds were then further tested for potential synergistic activiy.
[1] Peat TJ, Gaikwad SM, Dubois W, Gyabaah-Kessie N, Zhang S, Gorjifard S, Phyo Z, Andres M, Hughitt VK, Simpson RM, Miller MA, Girvin AT, Taylor A, Williams D, D'Antonio N, Zhang Y, Rajagopalan A, Flietner E, Wilson K, Zhang X, Shinn P, Klumpp-Thomas C, McKnight C, Itkin Z, Chen L, Kazandijian D, Zhang J, Michalowski AM, Simmons JK, Keats J, Thomas CJ, Mock BA. Drug combinations identified by high-throughput screening promote cell cycle transition and upregulate Smad pathways in myeloma. Cancer Lett. 2023 Aug 1;568:216284. doi: 10.1016/j.canlet.2023.216284. Epub 2023 Jun 24. PMID: 37356470; PMCID: PMC10408729.
SEQUENCE No. (e.g., 1, 2, 3, etc.); […] (e.g., Cells, Incubation, Reagent, etc.); VALUE and DESCRIPTION.
1; Cells; 5 uL; white, solid bottom 1536-well Greiner assay plate.
2; Compounds; 23 nL; Kalypsis pin tool (Wako USA) equipped with a 1536-well pin head to transfer to the assay plates.
3; Incubation; 48 hours; 37C incubation.
4; Reagent;5uL; CellTiter Glo (Promega).
5; Detector; 425V; Luminescence; Viewlux PerkinElmer.
NOTES (numbers refer to Sequence numbers above)
1. The cell-based screening methods employed in this study were like those previously published. Briefly, the corresponding myeloma cell lines were screened in 1,536-well plates with 500 cells, 5-uL per well for inhibition of cell viability (assessed by measuring ATP levels with CellTiterGlo).
2. NCATS MIPE 4.0 library of approved and investigational drugs were added using the Kalypsis pin tool. Wells treated with DMSO only for 100% viability and media only for 0% viability were used as controls.
3. The assay plates were covered and incubated for 48 hours in a 37C, 5% CO2 incubator with controlled humidity.
4. After 48 hours, CellTilter-GloTM luminescent substrate mix (Promega) reagent was added to the assay plate and plates we incubated for 5 min at room temperature.
5. Signal was measured as median relative luminescence units on a ViewLux (PerkinElmer) multiplate reader.
[1] Heske CM, Davis MI, Baumgart JT, Wilson K, Gormally MV, Chen L, Zhang X, Ceribelli M, Duveau DY, Guha R, Ferrer M, Arnaldez FI, Ji J, Tran HL, Zhang Y, Mendoza A, Helman LJ, Thomas CJ. Matrix Screen Identifies Synergistic Combination of PARP Inhibitors and Nicotinamide Phosphoribosyltransferase (NAMPT) Inhibitors in Ewing Sarcoma. Clin Cancer Res. 2017 Dec 1;23(23):7301-7311. doi: 10.1158/1078-0432.CCR-17-1121. Epub 2017 Sep 12. PMID: 28899971; PMCID: PMC6636827.
Potency means the concentration at half of the fitted maximal effect.

Row | Structure (SMILES) | Potency | viability (% of DMSO control)
1 | CCOC(=O)[C@H](CCc1ccccc1)N[C@H]1CCc2ccccc2N(CC(=O)O)C1=O | 29.6 µM (active) | 
2 | CCN(CC)CC#CCOC(=O)C(O)(c1ccccc1)C1CCCCC1 (stereo not given) |  | 176% (inactive)
3 | O=S(=O)(O)CCS |  | 155% (inactive)
4 | O[C@@H](CNC[C@H](O)[C@H]1CCc2cc(F)ccc2O1)[C@@H]1CCc2cc(F)ccc2O1 | 20.9 µM (active) | 
5 | C[C@@H]1C[C@H]2[C@@H]3CCC4=CC(=O)C=C[C@]4(C)[C@@]3(Cl)[C@@H](O)C[C@]2(C)[C@@]1(OC(=O)c1ccco1)C(=O)CCl | 10.5 µM (active) | 
6 | COc1ncnc(NS(=O)(=O)c2ccc(N)cc2)c1OC |  | 136% (inactive)
7 | Nc1[nH]c(=O)ncc1F |  | 116% (inactive)
8 | CCCc1nc(C)c2c(=O)[nH]c(-c3cc(S(=O)(=O)N4CCN(CC)CC4)ccc3OCC)nn12 | 10.5 µM (active) | 
9 | NC1(c2ccc(-c3nc4ccn5c(=O)[nH]nc5c4cc3-c3ccccc3)cc2)CCC1 | 1.18 µM (active) | 
10 | Cc1cccc(Nc2ccncc2S(=O)(=O)NC(=O)NC(C)C)c1 |  | 141% (inactive)
11 | COc1cc2ncnc(Nc3cccc(Cl)c3)c2cc1OC |  | 72.9% (inactive)
12 | CC[C@H](NC(C)C)[C@H](O)c1ccc(O)c2[nH]c(=O)ccc12 |  | 145% (inactive)
13 | CC(C)C[C@H](NC(=O)[C@H](CCc1ccccc1)NC(=O)CN1CCOCC1)C(=O)N[C@@H](Cc1ccccc1)C(=O)N[C@@H](CC(C)C)C(=O)[C@@]1(C)CO1 | 0.001 µM (active) | 
14 | Cc1cccc(N(C)C(=S)Oc2ccc3ccccc3c2)c1 |  | 153% (inactive)
15 | CCc1c2c(nc3ccc(OC(=O)N4CCC(N5CCCCC5)CC4)cc13)-c1cc3c(c(=O)n1C2)COC(=O)[C@]3(O)CC | 0.418 µM (active) | 
16 | C[C@@H]1CN(c2c(F)c(N)c3c(=O)c(C(=O)O)cn(C4CC4)c3c2F)C[C@H](C)N1 |  | 185% [at 23.2 µM] (inactive)
17 | CNS(=O)(=O)CCc1ccc2[nH]cc(C3CCN(C)CC3)c2c1 | 1.05 µM (active) | 
18 | CN(Cc1cc(Br)cc(Br)c1N)C1CCCCC1 |  | 196% (inactive)
19 | CCOC(=O)[C@H](CCc1ccccc1)N[C@H]1CS[C@H](c2cccs2)CN(CC(=O)O)C1=O | 11.8 µM (active) | 
20 | CCn1cc(C(=O)O)c(=O)c2cc(F)c(N3CCNCC3)nc21 |  | 122% (inactive)

Row | Structure (SMILES) | Potency | viability (% of DMSO control)
21 | O=NN(CCCl)C(=O)NC1CCCCC1 |  | 149% (inactive)
22 | OC(Cn1cncn1)(Cn1cncn1)c1ccc(F)cc1F |  | 161% (inactive)
23 | COC(=O)Nc1nc2ccc(Sc3ccccc3)cc2[nH]1 | 2.09 µM (active) | 
24 | O=C(NCC1CN(c2ccc(N3CCOCC3=O)cc2)C(=O)O1)c1ccc(Cl)s1 (stereo not given) |  | 163% (inactive)
25 | CS(=O)(=O)c1ccc([C@@H](O)[C@@H](CO)NC(=O)C(Cl)Cl)cc1 | 13.2 µM (active) | 
26 | Nc1nc(=S)c2[nH]cnc2[nH]1 | 5.9 µM (active) | 
27 | Cc1ccc(S(=O)(=O)N[C@@H](Cc2ccccc2)C(=O)CCl)cc1 | 13.2 µM (active) | 
28 | CCn1cc(C(=O)O)c(=O)c2cc(F)c(N3CCNCC3)cc21 |  | 167% (inactive)
29 | CCC(C)(C)c1ccc(CC(C)CN2C[C@@H](C)O[C@@H](C)C2)cc1 (stereo not given in full) |  | 85.8% (inactive)
30 | N[C@@H](C(=O)N[C@@H]1C(=O)N2C(C(=O)O)=C(Cl)CS[C@H]12)c1ccccc1 |  | 152% (inactive)
31 | COc1cccc(N(C)C(=S)Oc2ccc3c(c2)CCCC3)n1 |  | 141% (inactive)
32 | CN1CCN(c2c(F)cc3c(=O)c(C(=O)O)cn4c3c2OCN4C)CC1 |  | 183% (inactive)
33 | Nc1nc(F)nc2c1ncn2[C@@H]1O[C@H](CO)[C@@H](O)[C@@H]1O | 0.235 µM (active) | 
34 | COc1cc([C@@H]2c3cc4c(cc3[C@H](O)[C@H]3COC(=O)[C@H]23)OCO4)cc(OC)c1OC |  | 8.08% (inactive)
35 | CCCOc1ccc(C(=O)OCCN(CC)CC)cc1N |  | 142% (inactive)
36 | CC1=C(C(=O)O)N2C(=O)[C@@H](NC(=O)C(N)c3ccccc3)[C@H]2SC1 (stereo not given in full) |  | 103% (inactive)
37 | CC(C)(C)C(=O)OCOP(=O)(COCCn1cnc2c(N)ncnc21)OCOC(=O)C(C)(C)C | 0.526 µM (active) | 
38 | O=P(O)(O)C(O)(Cc1cccnc1)P(=O)(O)O |  | 177% (inactive)
39 | CNCC[C@H](Oc1cccc2ccccc12)c1cccs1 | 2.64 µM (active) | 
40 | NC(=O)c1cccnc1 |  | 214% (inactive)
